Sm TGR inh = qHTS Assay for the Inhibitors of Schistosoma Mansoni Peroxiredoxins. Schistosoma mansoni thioredoxin glutathione reductase (TGR), Q962Y6. actives 3% (n = 360,000). Potency, µM (series often up to 114 µM), for inactives: at the highest dose activity change, negative = inhibition, usual class: inhibitors. purified TGR, DTNB reduction, TNB absorbance 405 nm; also: % is scaled to controls: 0 for no effect and ±100 for the full control effect; nearly all actives have a fitted effect of over 60% in size
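First, TGR (20 nM dispensed) and NADPH were mixed with compound. Second, a 15 min room-temperature incubation followed. Third, further NADPH and then DTNB were added to start the reaction. Finally, TNB absorbance was monitored kinetically.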
Pf growth 48h = Primary qHTS for delayed death inhibitors of the malarial parasite plastid, 48 hour incubation; P. falciparum luciferase growth in erythrocytes, 48 h; Potency, µM (top dose mostly 28.7 µM), without a hit: at the top dose activity change, negative = inhibition, actives largely listed as inhibitors; actives 5.9% (n = 310,000); AID 504832, 2011; also: % is scaled to controls: 0 for no effect and ±100 for the full control effect
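First compound was added to culture medium, then infected red cells at 0.1% parasitemia and 2% hematocrit (final). After incubation at 37 C under 5% CO2, luciferase detection reagent was dispensed and light output recorded.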
Pf growth 96h = Primary qHTS for delayed death inhibitors of the malarial parasite plastid, 96 hour incubation; P. falciparum luciferase reporter growth, 96 h; Potency, µM (doses to about 28.7 µM), for the others: at the highest dose activity change, negative = inhibition, usual class: inhibitors; actives 6.9% (n = 320,000); also: % is scaled to controls: 0 for no effect and ±100 for the full control effect
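Delayed-death screen, second-generation endpoint: infected erythrocytes, 2% hematocrit, 0.05% parasitemia final; 96 hours at 37 C, 5% CO2; luciferase detection reagent; luminescence decrease equals reduced growth.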
AmpC detergent = qHTS Inhibitors of AmpC Beta-Lactamase (assay with detergent); Potency, µM (series often up to 114 µM), for inactives: at the highest dose activity change, negative = inhibition, usual class: inhibitors; actives 0.041% (n = 370,000); AmpC hydrolysis of nitrocefin, absorbance 480 nm, 0.01% Triton;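 also: 0% = no-compound wells and -100% = no-enzyme wells; nearly all actives have a fitted effect of over 25% in size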
Target sequence (P00811 whole entry, looked up): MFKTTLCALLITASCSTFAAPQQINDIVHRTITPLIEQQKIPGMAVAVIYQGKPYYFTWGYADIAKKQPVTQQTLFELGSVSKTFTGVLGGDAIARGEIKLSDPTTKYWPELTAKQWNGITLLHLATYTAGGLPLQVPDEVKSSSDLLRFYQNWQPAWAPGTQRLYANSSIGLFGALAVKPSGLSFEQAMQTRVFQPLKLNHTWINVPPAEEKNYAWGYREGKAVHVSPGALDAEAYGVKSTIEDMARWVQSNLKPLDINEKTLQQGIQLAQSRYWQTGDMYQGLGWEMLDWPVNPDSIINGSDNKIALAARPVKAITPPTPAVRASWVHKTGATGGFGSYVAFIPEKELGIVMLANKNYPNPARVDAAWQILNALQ
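20 mM phosphate pH 7.0 + 0.01% (detergent screen) or 0.0001% Triton X-100; 5.3 nM AmpC reagent; cpd preinc 15 min RT; nitrocefin (800 uM stock) to start; A480 q20 s × 4 min; Activity was normalised to no-enzyme and no-compound control wells.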
SARS PLpro yeast = qHTS of Yeast-based Assay for SARS-CoV PLP. actives 0.19% (n = 330,000). Potency, µM (top dose mostly 32.9 µM), inactives show at the highest dose activity, positive = growth rescue, actives largely listed as activators. S. cerevisiae expressing SARS-CoV PLpro, growth rescue. AID 485353, 2010; calls by dose curve; also: 0% is about no effect; nearly all actives have a fitted effect of over 55% in size
AmpC no deterg = qHTS Inhibitors of AmpC Beta-Lactamase (assay without detergent). AID 485341, 2010. P00811. AmpC nitrocefin hydrolysis, absorbance 480 nm, 0.0001% Triton. actives 0.52% (n = 330,000). Potency, µM (titrated, usually from 57.1 µM), for inactives: top-dose activity change, negative = inhibition, hits mostly inhibitors;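 also: plate controls were no compound for no effect and no enzyme for full effect; nearly all actives have a fitted effect of over 20% in size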
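AmpC (5.3 nM in the dispensed reagent) in 20 mM phosphate pH 7.0 with 0.01% (detergent screen) or 0.0001% Triton X-100 was preincubated with compounds for 15 min at room temperature. Nitrocefin was then added from an 800 uM solution, and hydrolysis was followed at 480 nm.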
* = called active by the depositor; ? = inconclusive; . = not tested or not shown. Rows were chosen to be rich in hits. Some 12% of all compounds tested hit in one or more screens of this group. Unless noted, calls follow the shape of the dose curve; as a rule, active = well fitted curve in the direction sought with a large enough effect; inconclusive = small, poorly fitted or top-dose-only effect, or another doubt; inactive = no such curve, though single readings can be large; an effect the other way counts as inactive or inconclusive. Potency is read from the fitted curve at half-maximal effect.

SMILES | Sm TGR inh | Pf growth 48h | Pf growth 96h | AmpC detergent | SARS PLpro yeast | AmpC no deterg
COc1cccc(/C=N/NC(=S)NC2CC3CC2C2C=CCC32)c1O (centres undefined) | -2% | 2.3µM* | 1.3µM* | 1% | 7% | -39%
NCCCNCCSP(=O)(O)O | . | 0% | 13% | . | . | .
CCC(Oc1ccccc1)C(=O)Nc1cc(C)on1 (centres undefined) | 5% | 24% | ? | -17% | -2% | ?
O=C(COC(=O)CCC(=O)c1ccc(Cl)cc1)NC1CC1 | -2% | 19% | 19% | 6% | -2% | -11%
O=C1C(=O)c2ncccc2-c2cccnc21 | . | 0.67µM* | -23% | . | . | .
O=C(CCCN1C(=O)c2ccccc2C1=O)Nc1sc2c(c1C(=O)NCc1ccco1)CCC2 | 40µM* | ? | -16% | -4% | -1% | -23%
Cc1cc(SCC(=O)NC2CCCC2)nc2ccccc12 | 0% | 13% | 1% | -17% | -7% | -18%
Cc1cccc(C)c1-n1c(C)cc(/C=C2\NC(=O)NC2=O)c1C | ? | 12µM* | 12µM* | 11% | -7% | -14%
O=C(/C=C/c1ccco1)Nc1ccc2c(c1)OCO2 | 14µM* | 412% | 372% | -6% | -2% | -26%
COC(=O)c1nnn(-c2nonc2N)c1COc1ccc(C=O)cc1OC | -18% | -1% | 43% | -1% | -3% | -11%
COc1cc(C)c(CN2CC=C(c3ccc(F)cc3)CC2)cc1C | 1% | 40% | 12µM* | ? | 2% | -7%
CCS(=O)(=O)NCC(c1cccnc1)N1CCN(c2ccccc2OC)CC1 (centres undefined) | 3% | -7% | -2% | -8% | -2% | 18%
Cc1ccc(C(=O)Nc2ccccc2C(=O)NCc2ccco2)cc1S(=O)(=O)N1CCCCC1 | -25% | 6.6µM* | 47% | -1% | 7% | -7%
O=C(COC(=O)C(c1ccccc1)c1ccccc1)NCc1ccco1 | 40µM* | -9% | -1% | 0% | 2% | -8%
Cc1ccc(-c2cc(C(F)F)n3ncc(C(=O)Nc4c(C)nn(Cc5c(Cl)cccc5Cl)c4C)c3n2)cc1 | -22% | ? | 2.3µM* | -5% | 1% | -14%
CCN(C(=O)CSc1nnc2nc(C)cc(C)n12)c1ccccc1 | -10% | ? | ? | -8% | 0% | -10%
CC1=C(C(=O)Nc2cccc([N+](=O)[O-])c2)C2(CCC(C)CC2)OC1=O (centres undefined) | -7% | ? | 0.37µM* | -1% | -8% | -17%
O=C(Oc1ccc(OC(=O)c2ccco2)c(S(=O)(=O)c2ccc(Cl)cc2)c1)c1ccco1 | -6% | 4% | 10µM* | -15% | -14% | -37%
CC[C@@]1(C(=O)OC)N[C@H](CN(C)C(=O)c2ccc(C)cc2)[C@@H]2C(=O)N(C)C(=O)[C@@H]21 | . | . | . | . | 9% | -2%
COc1ccccc1N(C(=O)c1snc(C(N)=O)c1N)C(C(=O)NC1CCCC1)c1ccco1 (centres undefined) | -30% | -17% | 14% | -7% | 5% | -20%
NS(=O)(=O)c1ccc(N2CCOCC2)c(C(=O)NCc2ccc3c(c2)OCO3)c1 | -5% | 53% | 19% | -15% | -1% | -11%
Cc1ccc(OCCCN2C(=O)C(=O)c3cccc(C)c32)cc1 | -26% | -12% | 11% | -1% | -28% | -24%
COc1ccc(-c2cc(C(=O)N3CCN(c4ncccn4)CC3)c3ccccc3n2)cc1 | 13% | 29% | -24% | 3% | 10% | -4%

Source: PubChem BioAssay (National Center for Advancing Translational Sciences (NCATS))
